RAD54 inh – RAD54 (human) branch migration inhibition. RAD54 Holliday junction branch migration, FAM/BHQ fluorescence. AID 602329. inhibition, % at 10.4 µM. Q92698. 0.14% of 360,000 active;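 active = mean normalized replicate activity at least 40 and at least half of replicates scoring 40 or more; inconclusive = only one of the two criteria met; inactive = mean below 40 and under half of replicates reaching 40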;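 also: 0% = median of neutral control wells and 100% = median of positive control wells; inhibitors cause a drop in the FAM fluorescence signal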
MLL AF4-AF9 inh – blocks AF4 peptide binding to human AF9; P42568; AlphaScreen, biotin-AF4 peptide binding to FLAG-AF9; inhibition, % at 10 µM; 0.47% of 350,000 active; AID 651704;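 active = every replicate reaching a set inhibition limit, whatever the replicate mean, cut at about 25% in these data; inconclusive = mean inhibition reaches that limit but some replicates miss it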;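 also: 0% = plate neutral control median and 100% = total signal loss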
PGC1a acetyl inh – lowers PGC1a acetylation signal in U2OS cells; AlphaScreen anti-acetyl-lysine; with virally co-expressed GCN5 acetyltransferase; inhibition, % at 15.6 µM; 0.17% of 350,000 active;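 active = every replicate shows inhibition of at least 40%; inconclusive = mean inhibition at least 40% but some replicate below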;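 also: 0% = neutral control wells and 100% = positive control wells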
GSIS activator – primary screen for activators of insulin secretion dependent on glucose, INS-1E cells, GLuc reporter luminescence; INS-1E GLuc reporter insulin secretion, 2-3 h; activation, % at 16.6 µM; 0.61% of 370,000 active;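 active = lowest replicate activation of at least 40%, so every replicate reaches that level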;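 also: 0% = median of neutral control wells and 100% = median of IBMX positive control wells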
ERAP1 HTS inh – inhibitors of human ERAP1 aminopeptidase; inhibition, % at 10.7 µM; recombinant ERAP1, Leu-AMC fluorescence, 60 min; Q9NZ08; 0.15% of 340,000 active; AID 652197;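 active = mean replicate inhibition of at least 30%, or all replicates individually reaching that 30% level; inactive = mean below 30% and not every replicate reaching it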;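 also: 0% = neutral control wells and 100% = L-leucinethiol positive control wells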
Target sequence (Q9NZ08 whole entry, looked up): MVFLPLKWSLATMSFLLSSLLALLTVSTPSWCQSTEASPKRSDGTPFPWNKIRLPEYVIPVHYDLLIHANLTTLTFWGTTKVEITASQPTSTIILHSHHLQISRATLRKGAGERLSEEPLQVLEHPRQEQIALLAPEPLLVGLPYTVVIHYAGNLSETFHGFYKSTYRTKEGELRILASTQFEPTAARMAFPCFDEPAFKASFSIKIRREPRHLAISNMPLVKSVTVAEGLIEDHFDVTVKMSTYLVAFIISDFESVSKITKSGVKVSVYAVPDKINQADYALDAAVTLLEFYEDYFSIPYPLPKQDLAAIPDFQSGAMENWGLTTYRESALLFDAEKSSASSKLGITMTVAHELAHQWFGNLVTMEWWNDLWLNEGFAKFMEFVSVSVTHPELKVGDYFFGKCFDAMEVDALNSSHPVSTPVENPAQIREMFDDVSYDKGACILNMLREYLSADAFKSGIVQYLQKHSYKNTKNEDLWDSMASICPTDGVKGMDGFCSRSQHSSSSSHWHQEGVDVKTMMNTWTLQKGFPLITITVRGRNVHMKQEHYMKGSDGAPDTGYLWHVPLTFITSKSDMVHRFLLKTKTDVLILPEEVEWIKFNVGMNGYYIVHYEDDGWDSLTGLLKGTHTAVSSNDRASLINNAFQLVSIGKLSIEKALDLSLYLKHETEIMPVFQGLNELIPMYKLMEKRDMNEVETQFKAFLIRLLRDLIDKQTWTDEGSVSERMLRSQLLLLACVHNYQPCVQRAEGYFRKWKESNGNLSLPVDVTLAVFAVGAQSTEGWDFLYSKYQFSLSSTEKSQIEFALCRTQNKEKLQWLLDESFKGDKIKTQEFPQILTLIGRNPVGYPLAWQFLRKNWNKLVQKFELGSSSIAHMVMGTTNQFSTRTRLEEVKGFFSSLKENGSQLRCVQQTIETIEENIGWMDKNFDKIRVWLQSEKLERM
RAD52 anneal inh – inhibitors of human RAD52 DNA annealing; inhibition, % at 18.7 µM; AID 651710; recombinant RAD52 DNA annealing, FRET fluorescence; P43351; 0.46% of 360,000 active;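 active = every replicate showing at least 50% inhibition; inconclusive = mean inhibition at least 50% but not in every replicate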
COX5a expr inh – reduces COX5a expression driven by PGC-1a in C2C12 myotubes; shares compounds with PGC1a acetyl inh; C2C12 myotubes PGC-1a adenovirus, COX5a qPCR; maximal activity, %; 45 tested, under 10 active;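 active = fitted dose curve reaching 40% activity at or below the highest valid dose tested; inconclusive = flat fit between 30% and 70%, or an unusable fit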
AID743468 – change in PGC-1a target gene PDK4 expression, dose response, C2C12 myotubes, RT-qPCR, cherry-pick. 45 tested, under 10 active. shares compounds with PGC1a acetyl inh. PGC-1a adenovirus, PDK4 mRNA qPCR. PDK4 expression increase, % at 19.5 µM;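 active = fitted curve reaching a 40% PDK4 expression rise at or below the top valid tested dose; inconclusive = no clear call, values can overlap the other calls; inactive = the rest, including shifts the wrong way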
Alpha interfer – interferes with the AlphaScreen assay signal. shares compounds with MLL AF4-AF9 inh. AlphaScreen interference counter-screen, signal luminescence. AC50, µM (highest dose often 12 µM), for the others: at the highest dose activity change, negative = inhibition. 45% of 530 active. AID 720494; cut-off not given, nearly all actives have AC50 up to about 14 µM
The depositor's hits bear a star; ? = inconclusive; nt = not tested or not shown; [ ] = dose if it differs, or a comment. Shown are actives, neighbours in structure and some others; about 1.4% of the full set was active somewhere.

SMILES	RAD54 inh	MLL AF4-AF9 inh	PGC1a acetyl inh	GSIS activator	ERAP1 HTS inh	RAD52 anneal inh	COX5a expr inh	AID743468	others
CN(CCO)c1nc(N)c(C#N)c(CC#N)c1C#N	2.0	-7.4	2.7	24.1	nt	-88.8	nt	nt
CN(CCc1ccccc1)C(=O)c1ccc(NC(=O)Cc2ccc(NC(=O)C3CCN(C(=O)C4CCCC4)CC3)cc2)cc1	9.2	33.1*	3.6	-9.8	3.5	-8.7	nt	nt	Alpha interfer=1.9%
O=C(Nc1cc(C(F)(F)F)ccc1N1CCOCC1)C1CCCO1 (stereo not drawn)	-1.7	1.1	3.1	12.1	-4.9	-6.0	nt	nt
CN=c1scc(-c2ccc(OC)cc2)n1/N=C(\C)c1cccnc1	nt	48.2*	nt	2.1	5.0	-37.2	nt	nt	Alpha interfer=11.4µM*
COC(=O)[C@]1(C)CCC[C@@]2(C)C3CC[C@@]4(C)C[C@]3(CCC21)CC(=O)N4 (stereo partly drawn)	-4.2	nt	nt	-15.1	-0.4	-1.7	nt	nt
Cc1cc(C)nc(NC(N)=S)n1	-3.5	-27.7	-5.0	5.6	4.0	-5.8	nt	nt
C#CCOCCOCCOCCNc1nc(N2CCN(C(=O)[C@H](CCCCN)n3cc([C@@H](N)C(C)CC)nn3)CC2)nc(N2CCN(C(=O)[C@H](CCCCN)n3cc([C@@H](N)CC(C)C)nn3)CC2)n1 (stereo partly drawn)	35.5	56.0*	-4.8	3.1	-3.0	37.1	nt	nt	Alpha interfer=-2.6%
C=CS(=O)(=O)N(Cc1ccccc1Br)[C@H](CO)Cc1ccccc1	2.4	-2.3	?	-26.7	0.6	-13.5	-23.9	-28.9
COc1ccc(Cn2ccnc2)cc1Br	4.6	nt	-4.0	nt	nt	nt	nt	nt
O=C(Nc1ccc(N2CCN(Cc3ccccc3F)CC2)cc1)c1ccc([N+](=O)[O-])o1	-4.9	0.6	72.7*	nt	-4.2	-6.4	-40.1	14.6
CCOC(=O)c1c2c(n(C)c1C)C(=O)C(=O)c1ccc(Br)cc1-2	1.7	nt	-83.3	nt	nt	nt	-37.1	-30.8[6.8 µM]
Cc1ccc(S(=O)(=O)N(C)C[C@H]2Oc3cc(C#Cc4ccncc4)ccc3S(=O)(=O)N([C@H](C)CO)C[C@H]2C)cc1	9.6	-2.6	44.4*	0.9	1.3	-77.5	23.0	-8.4
COC(=O)c1nn(-c2ccccc2)ccc1=O	nt	nt	44.3*	12.0	nt	nt	-33.4	-11.0
CN(C)C(CNC(C(=O)Nc1ccc([N+](=O)[O-])cc1Br)c1ccccc1)c1ccccc1 (stereo not drawn)	nt	34.9*	-12.9	-12.3	-2.2	4.2	nt	nt	Alpha interfer=-23.4%
Cc1ccc(OC(=O)N(C)C[C@@H]2OCc3cn(nn3)CCCC(=O)N([C@H](C)CO)C[C@@H]2C)cc1	nt	nt	-0.7	8.0	nt	nt	nt	nt
NC1=NC[C@@H](Cc2ccc(O)cc2)N1CCc1cccc2ccccc12	14.3	11.5	nt	23.2	2.3	16.1	nt	nt
Cc1cccnc1NC(=O)c1cccc(S(=O)(=O)N2CCCC2)c1	-5.3	-0.8	-3.2	8.9	1.7	-0.9	nt	nt
COc1cc(OC)c2c(c1C(CCN1CCOCC1)c1ccc(N(C)C)cc1)OC(=O)CC2c1ccc(N(C)C)cc1 (stereo not drawn)	-6.8	65.3*	5.1	-23.5	-4.0	-9.7	nt	nt	Alpha interfer=13.3µM*
Cc1cc(C)cc(OC(=O)CS(=O)c2ccc(C(F)(F)F)cc2[N+](=O)[O-])c1 (stereo not drawn)	12.5	nt	-63.9	nt	nt	nt	-29.4	-14.9
COc1ccc(CNC(=O)C[C@H]2C[C@H]3c4cc(NS(=O)(=O)c5ccc(F)cc5)ccc4O[C@H]3[C@H](CO)O2)cc1	3.8	-3.2	-13.2	-16.1	2.3	5.4	nt	nt
COC(=O)C1=C(C)N(Cc2ccccc2)C(=NCc2cccc(C(F)(F)F)c2)N[C@H]1c1cccc(C(F)(F)F)c1	-7.9	nt	nt	nt	nt	nt	nt	nt
CN1CCN(c2ccc(S(=O)(=O)N3CCCCC3)cc2NC(=O)/C=C/c2ccc(Cl)c([N+](=O)[O-])c2)CC1	-2.4	?	nt	-55.9	-1.1	4.7	nt	nt	Alpha interfer=2.2%
CCNC(=O)[C@H]1[C@H](CO)[C@H]2Cn3c(ccc(-c4ccccc4)c3=O)[C@H]2N1C(=O)C1CCCC1	14.8	0.0	2.6	3.5	2.8	-10.2	nt	nt
Cn1nnnc1SCC(=O)NCc1cccc(C(=O)O)c1	2.2	nt	?	nt	nt	nt	-25.7	-5.7
O=C(Nc1cccc(F)c1)N1CC(=O)N2[C@@H](CO)[C@@H](c3ccc(C#Cc4cccnc4)cc3)[C@@H]2C1	nt	-0.9	?	6.2	0.9	-16.1	-24.7	49.0*
SMILES	RAD54 inh	MLL AF4-AF9 inh	PGC1a acetyl inh	GSIS activator	ERAP1 HTS inh	RAD52 anneal inh	COX5a expr inh	AID743468	others
C[C@@H]1CN([C@H](C)CO)C(=O)Cc2cc(N(C)C)ccc2O[C@H]1CN(C)Cc1ccc(Oc2ccccc2)cc1	-5.8	43.2*	-2.2	0.5	0.0	35.4	nt	nt	Alpha interfer=-39.5%
CCC(=O)Nc1nnc(-c2ccc(Cl)s2)o1	nt	-1.0	nt	11.0	1.3	-9.8	nt	nt
COC(=O)[C@@H]1[C@@H](CO)[C@@H]2Cn3c(cccc3=O)[C@@H]2N1C(=O)C1CC1	-3.3	-2.7	-0.7	19.9	3.7	-1.1	nt	nt
O=C(CC(F)(F)F)N1C[C@H]2[C@@H](c3ccccc31)[C@@H](CO)N2CC1CCCCC1	-3.5	-14.8	-6.9	-2.8	2.1	-2.1	nt	nt
CC(=O)N1CCCCN2[C@H](CO)[C@@H](c3ccc(-c4ccc(C)cc4)cc3)[C@H]2C1	3.2	-1.7	2.6	21.2	2.7	0.0	nt	nt
COCCCNCC(O)COc1cccc2[nH]c(C)cc12 (stereo not drawn)	nt	51.5*	-3.9	6.2	32.2*	26.9	nt	nt	Alpha interfer=-21.6%
COc1ccc(CCNS(=O)(=O)c2cccc(F)c2)cc1OC	3.4	nt	nt	nt	nt	nt	nt	nt
CC(C)CCNc1nc(N)c([N+](=O)[O-])c(NCCO)n1	-6.5	nt	-10.1	47.4	1.9	-9.5	nt	nt
CC(C)NC(=O)Nc1ccc2c(c1)C(=O)N([C@H](C)CO)C[C@@H](C)[C@H](CN(C)S(=O)(=O)c1ccc(F)cc1)OCCCC[C@@H](C)O2	8.0	1.8	-2.0	-15.9	2.0	25.0	nt	nt
C[C@H](CO)N1C[C@H](C)[C@@H](CN(C)Cc2cccnc2)Oc2cc(C#CC3CCCCC3)ccc2S1(=O)=O	-2.2	5.8	?	-10.7	0.3	3.8	39.1	2.4
Cc1ccc(-c2nc(NC(=O)c3nn(C)cc3[N+](=O)[O-])sc2C)cc1	4.6	1.5	95.7*	7.7	-2.4	-2.8	-24.9	4.0[6.8 µM]
CON(C)C(=O)CC1(CN(Cc2ccccc2)C(=O)OC(C)(C)C)CCCCC1	-8.1	-13.5	-31.7	3.3	-0.9	-4.3	nt	nt
O=C(N/N=C/c1sc(N2CCCCC2)nc1-c1cccs1)C1CC1	nt	23.2	-8.7	-6.2	0.4	-44.2	nt	nt	Alpha interfer=-20.4%
